Bioassay records deposited in PubChem by National Center for Advancing Translational Sciences (NCATS).
Most compounds without a hit are left out; they make up all but 2.9% or so of the library.
Pol iota inh – qHTS for Inhibitors of Polymerase Iota. Pol iota fluorescent replication assay, 10 min. Potency, µM (titrated, usually from 115 µM), for inactives: top-dose activity, negative = inhibition, hits mostly inhibitors. 390,000 tested, 1% active. AID 588590, 2011; note: potency is the fitted concentration of half-maximal effect
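Pol iota at 10 nM preincubated 15 min with compounds at room temperature; reaction started with fluorescent substrate, 50 nM final. Fluorescence read kinetically at 0 and 10 min; buffer-only wells as negative control.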
ALOX12 inh – Primary qHTS assay for inhibitors of human arachidonate 12S-lipoxygenase (ALOX12): Round 2; Polyunsaturated fatty acid lipoxygenase ALOX12 (Homo sapiens), P18054; purified 12hLO, xylenol orange hydroperoxide absorbance; Potency, µM (titrated, usually from 108 µM), for the others: top-dose activity change, negative = inhibition, hits mostly inhibitors; 580,000 tested, 1.1% active; AID 1671190, 2021; note: potency is the fitted concentration of half-maximal effect; % is set by controls: 0 for no effect and ±100 for the full control effect
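Purified human 12hLO (150 nM final) in 25 mM Hepes, 0.01% Triton X-100, pH 7.0 was preincubated 15 min at room temperature with compound. Then 40 uM arachidonic acid was added, 30 min. Hydroperoxide was read by Fe-XO absorbance ratio 573/405 nm.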
Pol eta inh-1 – qHTS for Inhibitors of Polymerase Eta; DNA polymerase eta (Homo sapiens), Q9Y253; recombinant Pol eta, fluorescent DNA replication assay; Potency, µM (doses to about 114 µM), without a hit: at the highest dose activity change, negative = inhibition, hits mostly inhibitors; 390,000 tested, 1.2% active; note: potency is the fitted concentration of half-maximal effect; % is set by controls: 0 for no effect and ±100 for the full control effect
Target sequence (Q9Y253 whole entry, looked up): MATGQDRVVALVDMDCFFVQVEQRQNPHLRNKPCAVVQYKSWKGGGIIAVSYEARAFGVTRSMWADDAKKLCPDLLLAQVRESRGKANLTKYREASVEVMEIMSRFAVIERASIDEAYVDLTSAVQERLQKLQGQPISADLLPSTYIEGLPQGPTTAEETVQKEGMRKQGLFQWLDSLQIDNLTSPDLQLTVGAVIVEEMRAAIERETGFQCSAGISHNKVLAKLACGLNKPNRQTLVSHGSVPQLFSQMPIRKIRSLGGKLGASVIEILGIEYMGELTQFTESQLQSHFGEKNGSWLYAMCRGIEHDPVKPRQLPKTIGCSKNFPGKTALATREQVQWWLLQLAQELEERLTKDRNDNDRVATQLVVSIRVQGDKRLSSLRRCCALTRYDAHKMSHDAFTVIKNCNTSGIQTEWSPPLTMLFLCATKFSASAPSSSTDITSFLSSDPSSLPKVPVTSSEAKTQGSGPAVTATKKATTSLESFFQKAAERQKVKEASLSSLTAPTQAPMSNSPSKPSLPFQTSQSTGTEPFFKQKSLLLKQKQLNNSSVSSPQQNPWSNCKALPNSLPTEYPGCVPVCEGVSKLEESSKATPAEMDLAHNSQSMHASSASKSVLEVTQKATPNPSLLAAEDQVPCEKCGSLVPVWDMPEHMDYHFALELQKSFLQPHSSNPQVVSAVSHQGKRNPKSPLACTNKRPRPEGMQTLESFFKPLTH
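Pol eta at 10 nM preincubated with compounds 15 min at room temperature; reaction started with fluorescent substrate (50 nM final) and read kinetically at 0 and 10 min.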
PI5P4Ka inh – qHTS for Inhibitors of phosphatidylinositol 5-phosphate 4-kinase (PI5P4K). PI5P4Kalpha enzyme, ADP-Glo luminescence, 60 min; hits give low values. max response, %. 330,000 tested, 1.2% active. AID 652105, 2013; active = max response of -50% or lower; inconclusive = between -30% and -50%; inactive = -30% or higher; note: value at the top dose of about 77 µM; % is set by controls: 0 for no effect and ±100 for the full control effect
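Human PI5P4Kalpha with substrate in 0.038 M HEPES pH 7.4, 0.28 mM EGTA, 0.1% CHAPS, 5% DMSO; reaction started with 5 microM ATP (final), 60 min at room temperature. ADP formed read by ADP-Glo luminescence.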
Pol beta inh – qHTS Assay for Inhibitors of DNA Polymerase Beta | 340,000 tested, 1.3% active | AID 485314, 2010 | Potency, µM (doses to about 114 µM), for the others: top-dose activity change, negative = inhibition, hits mostly inhibitors | Pol beta primer extension/strand displacement, fluorescence kinetic; note: potency is the fitted concentration of half-maximal effect; % is set by controls: 0 for no effect and ±100 for the full control effect
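Kinetic readout of DNA synthesis with strand displacement by Pol beta. Compound and 10 nM enzyme sit 15 min at room temperature; 50 nM substrate starts the reaction, read immediately and at 10 min.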
Pol kappa inh-1 – qHTS for Inhibitors of Polymerase Kappa | DNA polymerase kappa (Homo sapiens), Q9UBT6 | purified Pol kappa, fluorescent DNA synthesis assay, 10 min | Potency, µM (series often up to 107 µM), for inactives: at the highest dose activity, negative = inhibition, actives largely listed as inhibitors | 400,000 tested, 0.53% active | AID 588579, 2011; note: potency is the fitted concentration of half-maximal effect; % is set by controls: 0 for no effect and ±100 for the full control effect
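50 nM final substrate added after 15 min RT preincubation of 10 nM Pol kappa with compound; fluorescence read at 0 and 10 min.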
TbPGK inh – qHTS for inhibitors of Phosphogylcerate Kinase: Hit Validation Screen. shares compounds with Pol kappa inh-1. TbPGK coupled GAPDH assay, Kinase-Glo luminescence. AID 686980, 2013. 500 tested, 79% active. Potency, µM (series often up to 57.5 µM), without a hit: at the top dose activity change, negative = inhibition, hits mostly inhibitors; note: potency is the fitted concentration of half-maximal effect; % is set by controls: 0 for no effect and ±100 for the full control effect; nearly all actives have a fitted effect of over 65% in size
Pol iota confirm – qHTS for Inhibitors of Polymerase Iota: Confirmatory Assay for Cherry-picked Compounds. AID 720496, 2013. Pol iota primer extension, TAMRA/BHQ fluorescence. 1,500 tested, 77% active. shares compounds with Pol kappa inh-1. Potency, µM, most hits filed as inhibitors; note: potency is the fitted concentration of half-maximal effect
GALK confirm – Confirmation Assay for Inhibitors of Human Galactokinase (GALK). 150 tested, 70% active. shares compounds with Pol eta inh-1. purified GALK, Kinase-Glo ATP depletion luminescence. Potency, µM (doses to about 115 µM), without a hit: at the highest dose activity, negative = inhibition, usual class: inhibitors
GALK redox cs – Confirmatory Assay for Inhibitors of Human Galactokinase (GALK): Phenol-HRP redox assay counterscreen; shares compounds with Pol eta inh-1; Phenol red-HRP H2O2 redox cycling, absorbance 600 nm; Potency, µM (titrated, usually from 115 µM), for inactives: top-dose activity change, negative = H2O2 signal, usual class: inhibitors; 150 tested, 40% active; AID 2035, 2009
HEK293 viability – Secondary Assay for Inhibitors of Human Galactokinase (GALK): HEK-293 Cell Viability Assay; 170 tested, 10% active; Potency, µM (highest dose often 46.1 µM), for the others: top-dose activity change, negative = cytotoxicity, usual class: inhibitors; shares compounds with Pol eta inh-1; HEK-293 viability, ATP luminescence (CellTiter-Glo), 24/48 h; note: potency is the fitted concentration of half-maximal effect; % is set by controls: 0 for no effect and ±100 for the full control effect
Pol kappa inh-2 – qHTS for Inhibitors of Polymerase Kappa: Confirmatory Assay for Cherry-picked Compounds; shares compounds with Pol eta inh-1; purified Pol-kappa, fluorescent strand-displacement substrate; Potency, µM, actives largely listed as inhibitors; 920 tested, 76% active; note: potency is the fitted concentration of half-maximal effect
Pol eta inh-2 – qHTS for Inhibitors of Polymerase Eta: Confirmatory Assay for Cherry-picked Compounds; shares compounds with Pol eta inh-1; Pol eta primer extension, TAMRA/BHQ fluorescence, 10 min; 2,600 tested, 64% active; Potency, µM, hits mostly inhibitors; note: potency is the fitted concentration of half-maximal effect
* = called active by the depositor; u = inconclusive; x = not tested or not shown; [ ] = another dose, or the depositor's remark. Unless noted, calls come from the whole dose curve; as a rule, active = well fitted curve in the direction sought with a large enough effect; inconclusive = small, poorly fitted or top-dose-only effect, or another doubt; inactive = no such curve, though single readings can be large; an effect the other way counts as inactive or inconclusive.

SMILES | Pol iota inh | ALOX12 inh | Pol eta inh-1 | PI5P4Ka inh | Pol beta inh | Pol kappa inh-1 | Pol iota confirm | Pol eta inh-2 | others
N#C/C(=C\c1cc(O)c(O)c(O)c1)C(N)=O | u | u | 4% | -76* | u | -1% | 19* | 67*
CCC1=NN2C(=N)/C(=C\c3cccn3-c3ccc(Br)cc3)C(=O)N=C2S1 | u | -17% | -5% | -5 | -13% | -11% | x | x
Cc1ccc(C(=O)O)cc1-c1ccc(/C=C2/NC(=O)N(c3ccccc3)C2=O)o1 | 14µM* | u | 2.8µM* | u | 5.6µM* | 22µM* | 19* | 30* | Pol kappa inh-2=19*
CC(NC(=O)c1cccs1)c1ccccc1 (centres undefined) | 0% | u | -3% | 6 | x | -19% | x | x
Cc1cc(/C=C2\SC(=S)NC2=O)c(C)[nH]1 | 20µM* | u | 20µM* | -77* | 22µM* | 79µM* | u | 76*
COc1ccc2nc(-n3c(O)c(C4=c5ccccc5=NC4=O)[nH]c3=S)sc2c1 | u | -27% | 8.9µM* | -67* | 8.9µM* | u | 27* | 27* | Pol kappa inh-2=17*
COc1ccccc1-c1nnc2sc(-c3cnccn3)nn12 | u | -15% | 45µM* | x | u | -40% | 75* | u
COc1ccccc1NC(=O)Cn1c(O)c(N=NC(=O)c2ccccc2O)c2ccccc21 | u | -11% | 50µM* | -1 | u | u | u | x | Pol kappa inh-2=u
Cc1ccc2nc3sc(C(=O)Nc4ccncc4)cc3cc2c1 | x | x | x | x | x | x | u | x
Cc1cc(C)n(-c2cc(NC3CCCCCC3)ncn2)n1 | x | -46% | x | x | x | x | x | x
CC(C)C(NC(=O)CCc1ccccc1)C(=O)O (centres undefined) | x | -20% | x | x | x | x | x | x
O=C(O)c1ccc(-c2ccc(/C=C3\NC(=O)N(Cc4ccc(Cl)cc4)C3=O)o2)cc1 | 28µM* | u | 22µM* | -5 | -3% | u | 38* | 27*
COc1ccccc1-c1cc(=O)c2cccc(OC)c2o1 | x | x | x | x | x | -2%[60.1 µM] | x | x
CCCOc1cccc(C(=O)NC(=S)Nc2cccc(C(F)(F)F)c2)c1 | -2% | u | -8% | x | -1% | -13% | x | x
CC1=NOC(=O)/C1=C\c1ccc(-c2ccc(Cl)c(C(=O)O)c2)o1 | 11µM* | u | 4.5µM* | u | 14µM* | 35µM* | 42* | 21*
Cc1nc2c(c(=O)n1CCC1=CCCCC1)c1nc3ccccc3nc1n2/N=C/c1ccco1 | u | 0% | u | u | 10µM* | u | 67* | 76*
CN(C)c1ccc(-c2nc3ccccn3c2/N=C/c2ccc(Br)cc2)cc1 | 5% | 15% | -12% | -9 | -1% | -11% | x | x | TbPGK inh=u
O=C1C=C(NCc2ccccc2)c2ccccc2C1=O | 1µM* | u | 5.6µM* | 2 | u | -9% | 42* | 85* | GALK confirm=21µM*;GALK redox cs=17µM*;HEK293 viability=u
CCCOc1ccccc1CNC1CC1 | x | -13% | x | x | x | x | x | x
COc1ccc2nc(NC(=O)c3nc(S(=O)(=O)Cc4ccccc4)ncc3Cl)sc2c1 | u | 1% | u | x | 5.6µM* | u | 30* | 76*
CC(SCc1cc(=O)n2c([nH]c3ccccc32)c1C#N)C(=O)O (centres undefined) | u | -24% | u | u | -30% | u | x | u
O=C(CSc1nnc(Nc2ccccc2)s1)NCc1ccco1 | u | 12% | -7% | 0 | 16% | -1% | x | x
Cc1ccc(-c2nc3ccccc3n2C)o1 | 27% | -7% | 0% | x | -2% | -12% | x | x | TbPGK inh=u
O=C(O)c1ccc(-n2cccc2/C=N\NC(=O)c2cc3cc(Br)ccc3o2)cc1 | 7.1µM* | 35µM* | 3.2µM* | -93* | u | 14µM* | 3* | 5.4* | TbPGK inh=9.2µM*
COc1cccc(C(=O)OCC(=O)c2ccc(OC(=O)c3ccco3)cc2)c1 | x | 6% | x | x | x | x | x | x
CCOC(=O)/C=C(\C)Sc1cc(=O)oc2ccccc12 | 19% | -2% | 1% | -2 | 33% | -10% | x | x
